Screen size: about 52,000 compounds; about 4,300 (8.3%) were called active. Cut-off read from the data, not from the text of the source: active = survival mostly below about 52% (no sharp cut-off); inactive = mostly above about 56%. Shown is part of a subset that was picked to be rich in actives.

The test system of the test is DeltatarO mutant. Briefly: growth inhibition of S. aureus wild type versus tarO mutant, primary screen, teichoic acid synthesis inhibitors, RN4220, OD600 (AID 463173). The conditions noted are these: OD600, 18 h, hits give low values, screened at 18.75 µg/mL (by protocol).
As for `O=C(c1ccc2c(c1)N(Cc1ccc(Cl)cc1)C(=O)c1ccccc1S2(=O)=O)N1CCN(Cc2ccccc2)CC1`, the survival was 78% (inactive).
For `CC(C)(C)NC(=O)C1CCN(c2nc3ccccc3nc2C(F)(F)F)CC1`, the survival is 63% (inactive).
The result for `COc1ccc(Br)cc1CNC(=O)CN1C(=O)CCCc2ccccc21` reads 80% (inactive); that for `COc1ccc(-c2nc3cc(C)ccn3c2NC(=O)c2ccc(C)c(C)c2)cc1`, 68% (inactive); that for `O=C(NCCN1CCCCC1)Nc1c[nH]c2c(Cl)cccc2c1=O`, 102% (inactive).
The result for `COc1cc(OC)cc(-n2c(=O)c3ccccc3n(Cc3ccccc3C#N)c2=O)c1` reads 128% (inactive); that for `COc1ccc(-c2nc3nc(C)cc(Nc4cccc(C(F)(F)F)c4)n3n2)cc1`, 63% (inactive).
Take `COC(=O)c1c(NC(=O)/C=C/c2ccc(OC)c(OC)c2)sc2c1CCC2`: the survival was 51% (inactive).
The result for `O=C(C1CCCN(S(=O)(=O)c2cccc3nsnc23)C1)N1CCN(c2ccccc2)CC1` (stereo not given) reads 79% (inactive).
With `Cc1ccc(NC(=O)C(c2ccccc2)N2Cc3ccccc3C2=O)cc1Cl` (stereo not given), the survival is 75% (inactive).
As for `CCc1cccc(C)c1NC(=O)Cn1ncc2c3ccccc3n(Cc3ccccc3)c2c1=O`, the survival is 86% (inactive).
Consider `COc1ccccc1N1CCN(CC(O)COc2ccc(Cl)c(C)c2)CC1` (stereo not given), for which the survival was 59% (inactive).
As to `COc1ccc(C(=O)Nc2cc(-c3nc4ccccc4s3)ccc2OC)cc1`, the survival was 19% (active).
As to `O=S(=O)(NC1CCCC1)c1ccc(Br)cc1`, the survival was 93% (inactive).
The result for `CCN(CCCNC(=O)CSc1cc(=O)n(CC)c2ccccc12)c1ccccc1` reads 53% (inactive); that for `CCOC(=O)C1=C(CS(=O)(=O)c2cccc(C(F)(F)F)c2)NC(=O)NC1c1cccc(OC)c1` (stereo not given), 48% (inactive).
The result for `CN(Cc1ccccc1)c1ccc(-c2nc(-c3ccccc3)no2)cc1[N+](=O)[O-]` reads 69% (inactive).
As for `COc1ccc(C)cc1NC(c1nnc(-c2ccccc2)o1)c1ccc(F)cc1Cl` (stereo not given), the survival is -3% (active).
The result for `CCOC(=O)C1CCN(c2ncnc3c2nnn3C)CC1` reads 37% (active); that for `CCCN(C(=O)c1cc2c(s1)-c1c(C)cccc1OC2)c1ccc(OCC)cc1`, 98% (inactive); that for `Cc1cc(C)cc(NC(=O)Cn2c(=O)n(C(C)C)c(=O)c3oc4ccccc4c32)c1`, 48% (inactive).
The result for `Cc1sc2ncn(CC(=O)N3CCN(c4cccc(Cl)c4)CC3)c(=O)c2c1S(=O)(=O)N1CCN(c2ncccn2)CC1` reads 63% (inactive).
On to `COc1cc(NC(=O)N2CCc3c(sc4c3CCCC4)C2c2ccccc2)cc(OC)c1OC` (stereo not given), for which the survival was 103% (inactive).
Take `CCOC(=O)c1c(C)oc2nc(C)nc(NCCc3ccc(OC)c(OC)c3)c12`: the survival was 94% (inactive).
On to `CCOC(=O)c1ccc(NC(=O)c2c(NCc3sccc3C)sc3c2CCCCC3)cc1`, for which the survival was 78% (inactive).

For the origin of these results see PubChem BioAssay AID463173 (ICCB-Longwood Screening Facility, Harvard Medical School, 2010).
